# Experimental data taken from the supplement of paper PMC8728848.
# This excerpt belongs to a sample that is enriched for the strongest signals.
# Tests used:
# Test in all cases: glycan array binding signal (z-score within array); higher = stronger binding
# Neu5Ac(a2-8)Neu5Ac = conditions: glycan notation: IUPAC condensed, linker removed
# In short: (§1)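 Columns mapping to the same glycan were averaged after glycan names were converted to IUPAC-condensed notation. The data come from 3228 arrays in the Consortium for Functional Glycomics database, limited to those with an available protein sequence. Binding is reported as a within-array Z-score averaged across arrays of one protein sequence and across linkers.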
# [1] = test system: Neu5Ac9Ac(a2-3)Gal(b1-3)GlcNAc; conditions: glycan notation: IUPAC condensed, linker removed
# In short: as §1
# [2] = test system: Neu5Gc(a2-3)Gal(b1-4)GlcNAc; conditions: glycan notation: IUPAC condensed, linker removed
# In short: as §1
# Neu5Ac(b2-6)GalNAc = conditions: glycan notation: IUPAC condensed, linker removed
# In short: as §1
# [3] = test system: Neu5Ac9Ac(a2-6)Gal(b1-4)GlcNAc; conditions: glycan notation: IUPAC condensed, linker removed
# In short: as §1
# [4] = test system: Neu5Ac(a2-8)Neu5Ac(a2-8)Neu5Ac; conditions: glycan notation: IUPAC condensed, linker removed; mutation: D138V, E140I
# In short: as §1
# [5] = test system: Neu5Ac(a2-8)Neu5Ac(a2-8)Neu5Ac(a2-8)Neu5Ac(a2-3)[GalNAc(b1-4)]Gal(b1-4)Glc; conditions: glycan notation: IUPAC condensed, linker removed
# In short: as §1
# [6] = test system: Neu5Ac9Ac(a2-3)Gal(b1-4)GlcNAc; conditions: glycan notation: IUPAC condensed, linker removed; mutation: R125K
# In short: as §1
# [7] = test system: Neu5Gc(a2-3)Gal(b1-3)[Fuc(a1-4)]GlcNAc; conditions: glycan notation: IUPAC condensed, linker removed; mutation: R125K
# In short: as §1
# [8] = test system: Neu5Gc(a2-3)Gal(b1-4)GlcNAc(b1-3)Gal(b1-4)GlcNAc(b1-2)Man(a1-3)[Neu5Gc(a2-3)Gal(b1-4)GlcNAc(b1-3)Gal(b1-4)GlcNAc(b1-2)Man(a1-6)]Man(b1-4)GlcNAc(b1-4)GlcNAc; conditions: glycan notation: IUPAC condensed, linker removed
# In short: as §1
# CHI3L1 (Homo sapiens), P36222, sequence (P36222 whole entry): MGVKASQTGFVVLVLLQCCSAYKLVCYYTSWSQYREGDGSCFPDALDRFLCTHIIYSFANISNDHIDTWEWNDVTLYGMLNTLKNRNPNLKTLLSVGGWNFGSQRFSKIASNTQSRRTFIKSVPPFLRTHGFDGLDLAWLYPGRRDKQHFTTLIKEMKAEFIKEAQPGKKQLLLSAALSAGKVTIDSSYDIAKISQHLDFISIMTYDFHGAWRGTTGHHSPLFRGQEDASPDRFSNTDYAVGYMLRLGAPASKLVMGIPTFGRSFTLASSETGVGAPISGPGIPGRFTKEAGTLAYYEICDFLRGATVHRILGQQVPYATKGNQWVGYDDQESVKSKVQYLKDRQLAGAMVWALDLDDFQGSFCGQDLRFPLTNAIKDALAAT
# 6RG (Lolium perenne), B9U140, sequence (B9U140 entry or part of it): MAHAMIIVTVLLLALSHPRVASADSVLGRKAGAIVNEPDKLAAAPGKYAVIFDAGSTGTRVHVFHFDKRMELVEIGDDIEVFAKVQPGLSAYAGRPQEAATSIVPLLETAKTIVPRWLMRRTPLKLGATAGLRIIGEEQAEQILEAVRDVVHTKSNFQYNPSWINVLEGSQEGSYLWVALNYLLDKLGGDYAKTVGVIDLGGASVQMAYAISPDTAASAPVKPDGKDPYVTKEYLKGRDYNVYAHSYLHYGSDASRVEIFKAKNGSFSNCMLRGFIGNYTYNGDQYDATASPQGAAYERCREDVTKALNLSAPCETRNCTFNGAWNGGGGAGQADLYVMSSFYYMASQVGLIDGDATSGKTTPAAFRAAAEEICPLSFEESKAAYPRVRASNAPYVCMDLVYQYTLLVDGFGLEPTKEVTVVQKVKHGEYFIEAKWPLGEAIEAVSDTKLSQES
# Avaren (Actinomycete K97), sequence (chain, as listed by the source): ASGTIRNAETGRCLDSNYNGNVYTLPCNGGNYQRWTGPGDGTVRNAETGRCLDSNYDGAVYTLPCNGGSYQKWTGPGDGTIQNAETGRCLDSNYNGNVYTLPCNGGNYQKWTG
# Neurocan (Homo sapiens), O14594, sequence (O14594 other isoform, or with tags, fused parts or gaps): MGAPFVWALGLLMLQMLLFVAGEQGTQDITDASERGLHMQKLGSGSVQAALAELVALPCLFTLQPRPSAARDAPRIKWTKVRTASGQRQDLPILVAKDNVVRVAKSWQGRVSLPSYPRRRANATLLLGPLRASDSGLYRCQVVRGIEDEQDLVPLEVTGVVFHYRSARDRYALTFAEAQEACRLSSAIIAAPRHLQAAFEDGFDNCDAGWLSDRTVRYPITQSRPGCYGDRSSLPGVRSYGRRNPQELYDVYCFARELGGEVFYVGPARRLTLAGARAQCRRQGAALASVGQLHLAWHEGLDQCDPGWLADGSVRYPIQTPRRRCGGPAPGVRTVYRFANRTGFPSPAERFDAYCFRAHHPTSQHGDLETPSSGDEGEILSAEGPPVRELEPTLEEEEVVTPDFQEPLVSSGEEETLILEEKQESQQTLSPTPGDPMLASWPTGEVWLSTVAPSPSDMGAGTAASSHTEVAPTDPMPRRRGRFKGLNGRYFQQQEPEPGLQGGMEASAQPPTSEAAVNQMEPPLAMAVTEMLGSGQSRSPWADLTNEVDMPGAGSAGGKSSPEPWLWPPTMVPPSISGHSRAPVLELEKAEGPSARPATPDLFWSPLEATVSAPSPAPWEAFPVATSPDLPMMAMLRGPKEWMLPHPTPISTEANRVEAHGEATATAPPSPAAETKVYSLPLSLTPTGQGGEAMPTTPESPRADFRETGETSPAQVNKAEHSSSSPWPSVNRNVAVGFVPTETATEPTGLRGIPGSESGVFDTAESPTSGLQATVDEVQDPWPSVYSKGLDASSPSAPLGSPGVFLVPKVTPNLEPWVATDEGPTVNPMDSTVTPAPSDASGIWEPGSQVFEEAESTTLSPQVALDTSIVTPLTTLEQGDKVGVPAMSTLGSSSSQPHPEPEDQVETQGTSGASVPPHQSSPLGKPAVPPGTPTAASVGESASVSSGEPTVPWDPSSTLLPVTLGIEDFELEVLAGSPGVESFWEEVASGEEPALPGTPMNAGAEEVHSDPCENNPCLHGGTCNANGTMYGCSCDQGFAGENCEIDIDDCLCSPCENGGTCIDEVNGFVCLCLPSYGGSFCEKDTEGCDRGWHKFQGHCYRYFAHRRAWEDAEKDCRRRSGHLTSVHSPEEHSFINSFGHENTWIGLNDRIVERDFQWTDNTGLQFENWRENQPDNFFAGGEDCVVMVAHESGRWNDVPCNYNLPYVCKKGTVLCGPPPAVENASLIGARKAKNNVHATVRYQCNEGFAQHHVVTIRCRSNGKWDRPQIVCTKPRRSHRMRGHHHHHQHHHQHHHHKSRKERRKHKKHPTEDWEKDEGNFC
# C3b (Homo sapiens), P01024, sequence (P01024 23-667): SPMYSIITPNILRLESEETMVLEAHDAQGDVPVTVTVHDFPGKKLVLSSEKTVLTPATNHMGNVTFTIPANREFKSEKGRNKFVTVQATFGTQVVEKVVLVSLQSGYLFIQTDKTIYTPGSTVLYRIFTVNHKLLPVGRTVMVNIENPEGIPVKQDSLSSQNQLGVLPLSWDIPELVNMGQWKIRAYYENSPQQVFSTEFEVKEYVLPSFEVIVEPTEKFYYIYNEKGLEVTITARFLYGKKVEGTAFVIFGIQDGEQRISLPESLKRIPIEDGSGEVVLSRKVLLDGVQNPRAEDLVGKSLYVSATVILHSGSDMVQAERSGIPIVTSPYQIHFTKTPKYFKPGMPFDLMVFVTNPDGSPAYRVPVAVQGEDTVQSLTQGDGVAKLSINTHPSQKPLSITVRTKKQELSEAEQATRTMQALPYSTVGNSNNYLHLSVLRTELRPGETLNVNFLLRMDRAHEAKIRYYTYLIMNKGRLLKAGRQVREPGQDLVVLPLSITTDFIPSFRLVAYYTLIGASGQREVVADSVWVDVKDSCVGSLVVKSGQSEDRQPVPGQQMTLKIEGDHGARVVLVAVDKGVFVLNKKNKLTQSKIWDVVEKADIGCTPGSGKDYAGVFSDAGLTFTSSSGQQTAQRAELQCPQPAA
# CHT (Homo sapiens), sequence (chain, as listed by the source): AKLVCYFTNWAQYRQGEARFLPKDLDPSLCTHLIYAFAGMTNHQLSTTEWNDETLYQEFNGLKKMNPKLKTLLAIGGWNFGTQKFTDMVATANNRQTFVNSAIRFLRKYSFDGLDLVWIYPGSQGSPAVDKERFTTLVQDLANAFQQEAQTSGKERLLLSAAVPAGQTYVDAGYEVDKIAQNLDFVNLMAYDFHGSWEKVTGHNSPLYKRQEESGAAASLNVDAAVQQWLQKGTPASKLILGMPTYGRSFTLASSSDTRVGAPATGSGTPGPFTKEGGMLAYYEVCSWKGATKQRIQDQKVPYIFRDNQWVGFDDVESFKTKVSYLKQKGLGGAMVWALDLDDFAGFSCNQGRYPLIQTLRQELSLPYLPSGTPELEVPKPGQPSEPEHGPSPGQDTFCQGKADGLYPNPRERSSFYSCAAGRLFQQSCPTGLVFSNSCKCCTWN
# 6RG (Lolium perenne), sequence (chain, as listed by the source): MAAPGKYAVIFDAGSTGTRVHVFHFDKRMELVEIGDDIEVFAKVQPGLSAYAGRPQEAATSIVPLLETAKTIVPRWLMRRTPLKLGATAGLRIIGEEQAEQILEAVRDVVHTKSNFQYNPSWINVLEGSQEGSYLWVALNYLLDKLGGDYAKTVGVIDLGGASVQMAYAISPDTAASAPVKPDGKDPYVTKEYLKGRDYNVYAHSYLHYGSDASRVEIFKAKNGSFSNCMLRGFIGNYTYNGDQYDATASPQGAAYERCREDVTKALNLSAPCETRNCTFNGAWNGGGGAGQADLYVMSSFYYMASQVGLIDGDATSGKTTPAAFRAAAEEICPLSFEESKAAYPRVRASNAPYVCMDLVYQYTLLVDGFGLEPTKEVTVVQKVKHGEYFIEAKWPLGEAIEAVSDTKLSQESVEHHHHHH
substance,measurement,setting,value
"CHI3L1 (Homo sapiens), P36222",glycan array binding signal (z-score),Neu5Ac(a2-8)Neu5Ac,-0.091
same,glycan array binding signal (z-score),[1],-0.07
"Neurocan (Homo sapiens), O14594",glycan array binding signal (z-score),[2],-0.18
Avaren (Actinomycete K97),glycan array binding signal (z-score),Neu5Ac(b2-6)GalNAc,-0.14
"6RG (Lolium perenne), B9U140",glycan array binding signal (z-score),[3],2.52
CHT (Homo sapiens),glycan array binding signal (z-score),[4],-0.166
"C3b (Homo sapiens), P01024",glycan array binding signal (z-score),[5],-0.102
6RG (Lolium perenne),glycan array binding signal (z-score),Neu5Ac(a2-8)Neu5Ac,-0.273
MpAFP RI GFP (Marinomonas primoryensis),glycan array binding signal (z-score),[1],0.228
same,glycan array binding signal (z-score),[3],-0.772
"Siglec-8 (Homo sapiens), Q9NYZ4",glycan array binding signal (z-score),Neu5Ac(a2-8)Neu5Ac,0.014
same,glycan array binding signal (z-score),[1],-0.078
same,glycan array binding signal (z-score),[6],-0.109
same,glycan array binding signal (z-score),[7],-0.465
same,glycan array binding signal (z-score),[8],0.025
same,glycan array binding signal (z-score),[2]; mutation: R125K,-0.109
